{"source": "PubChem BioAssay AID1159580", "about": "(chemical genetic matrix, 2015)", "test": "chemical genetic growth profiling, strain panel (AID 1159580);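 also: tested at 20 µM; growth read once vehicle control cultures reached saturation at 30 °C; 1 = growth at the plate median or of vehicle wells; lower values mean less growth of the strain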", "conditions": "growth OD", "note": "Among all 5,500 compounds or so, about 2,000 (36%) were called active. About 18% were inconclusive and are not listed. The list shows a part of the results. Values without a mark were called inactive. Rule as the data show it: active = normalized growth mostly below about 0.91 (no sharp cut-off); inconclusive = no clear call, values can overlap the other calls; inactive = mostly above about 0.92.", "data": [{"compound": "COc1ccc2c(c1)OC/C(=C\\c1ccc(OC)c(O)c1)C2=O", "values": [{"measurement": "normalized growth", "setting": "S. cerevisiae deletion strains, locus YJR066W, strain TOR1, stronger effect = lower value", "value": 0.891}, {"measurement": "normalized growth", "setting": "S. cerevisiae deletion strains, locus YKL009W, strain mrt4, stronger effect = lower value", "value": "0.843 (active)"}, {"measurement": "normalized growth", "setting": "S. cerevisiae deletion strains, locus YKL068W, stronger effect = lower value", "value": 0.948}, {"measurement": "normalized growth", "setting": "S. cerevisiae deletion strains, locus YKL085W, strain MDH1 (second series), stronger effect = lower value", "value": "0.915 (active)"}, {"measurement": "normalized growth", "setting": "S. cerevisiae deletion strains, locus YKL085W, strain MDH1, stronger effect = lower value", "value": "0.915 (active)"}, {"measurement": "normalized growth", "setting": "S. cerevisiae deletion strains, locus YKL160W, strain elf1, stronger effect = lower value", "value": "0.831 (active)"}, {"measurement": "normalized growth", "setting": "S. cerevisiae deletion strains, locus YKL190W, strain CNB1, stronger effect = lower value", "value": "0.81 (active)"}, {"measurement": "normalized growth", "setting": "S. cerevisiae deletion strains, locus YKR001C, strain vps1, stronger effect = lower value", "value": "0.651 (active)"}, {"measurement": "normalized growth", "setting": "S. cerevisiae deletion strains, locus YKR026C, strain gcn3, stronger effect = lower value", "value": 0.946}, {"measurement": "normalized growth", "setting": "S. cerevisiae deletion strains, locus YKR091W, strain srl3, stronger effect = lower value", "value": 0.962}, {"measurement": "normalized growth", "setting": "S. cerevisiae deletion strains, locus YLL001W, strain dnm1, stronger effect = lower value", "value": "0.823 (active)"}, {"measurement": "normalized growth", "setting": "S. cerevisiae deletion strains, locus YLL026W, stronger effect = lower value", "value": 0.931}, {"measurement": "normalized growth", "setting": "S. cerevisiae deletion strains, locus YLL041C, strain sdh2, stronger effect = lower value", "value": 0.955}, {"measurement": "normalized growth", "setting": "S. cerevisiae deletion strains, locus YLR027C, strain aat2, stronger effect = lower value", "value": "0.84 (active)"}, {"measurement": "normalized growth", "setting": "S. cerevisiae deletion strains, locus YLR039C, strain RIC1, stronger effect = lower value", "value": "0.51 (active)"}, {"measurement": "normalized growth", "setting": "S. cerevisiae deletion strains, locus YLR058C, strain SHM2, stronger effect = lower value", "value": "0.774 (active)"}, {"measurement": "normalized growth", "setting": "S. cerevisiae deletion strains, locus YLR102C, strain apc9, stronger effect = lower value", "value": "0.824 (active)"}, {"measurement": "normalized growth", "setting": "S. cerevisiae deletion strains, locus YLR113W, strain HOG1, stronger effect = lower value", "value": 0.909}, {"measurement": "normalized growth", "setting": "S. cerevisiae deletion strains, locus YLR221C, strain rsa3, stronger effect = lower value", "value": "0.841 (active)"}, {"measurement": "normalized growth", "setting": "S. cerevisiae deletion strains, locus YLR258W, strain gsy2, stronger effect = lower value", "value": "0.891 (active)"}, {"measurement": "normalized growth", "setting": "S. cerevisiae deletion strains, locus YLR262C, strain YPT6 (second series), stronger effect = lower value", "value": "0.719 (active)"}, {"measurement": "normalized growth", "setting": "S. cerevisiae deletion strains, locus YLR262C, strain YPT6, stronger effect = lower value", "value": "0.423 (active)"}, {"measurement": "normalized growth", "setting": "S. cerevisiae deletion strains, locus YLR268W, strain sec22, stronger effect = lower value", "value": "0.709 (active)"}, {"measurement": "normalized growth", "setting": "S. cerevisiae deletion strains, locus YLR320W, strain mms22, stronger effect = lower value", "value": "0.652 (active)"}, {"measurement": "normalized growth", "setting": "S. cerevisiae deletion strains, locus YLR330W, strain CHS5, stronger effect = lower value", "value": "0.467 (active)"}, {"measurement": "normalized growth", "setting": "S. cerevisiae deletion strains, locus YLR342W, strain FKS1 (second series), stronger effect = lower value", "value": "0.702 (active)"}, {"measurement": "normalized growth", "setting": "S. cerevisiae deletion strains, locus YLR342W, strain FKS1, stronger effect = lower value", "value": "0.885 (active)"}, {"measurement": "normalized growth", "setting": "S. cerevisiae deletion strains, locus YLR357W, strain rsc2, stronger effect = lower value", "value": 0.964}, {"measurement": "normalized growth", "setting": "S. cerevisiae deletion strains, locus YLR370C, strain arc18, stronger effect = lower value", "value": 0.938}, {"measurement": "normalized growth", "setting": "S. cerevisiae deletion strains, locus YLR371W, strain rom2, stronger effect = lower value", "value": "0.584 (active)"}, {"measurement": "normalized growth", "setting": "S. cerevisiae deletion strains, locus YLR384C, strain iki3, stronger effect = lower value", "value": 0.95}, {"measurement": "normalized growth", "setting": "S. cerevisiae deletion strains, locus YLR418C, strain cdc73, stronger effect = lower value", "value": "0.322 (active)"}, {"measurement": "normalized growth", "setting": "S. cerevisiae deletion strains, locus YML016C, strain PPZ1, stronger effect = lower value", "value": "0.791 (active)"}, {"measurement": "normalized growth", "setting": "S. cerevisiae deletion strains, locus YML032C, strain rad52, stronger effect = lower value", "value": "0.787 (active)"}, {"measurement": "normalized growth", "setting": "S. cerevisiae deletion strains, locus YML120C, strain ndi1, stronger effect = lower value", "value": "0.858 (active)"}, {"measurement": "normalized growth", "setting": "S. cerevisiae deletion strains, locus YML124C, strain tub3, stronger effect = lower value", "value": "0.865 (active)"}, {"measurement": "normalized growth", "setting": "S. cerevisiae deletion strains, locus YMR058W, strain fet3, stronger effect = lower value", "value": "0.846 (active)"}, {"measurement": "normalized growth", "setting": "S. cerevisiae deletion strains, locus YMR078C, strain ctf18, stronger effect = lower value", "value": "0.458 (active)"}, {"measurement": "normalized growth", "setting": "S. cerevisiae deletion strains, locus YMR125W, strain sto1, stronger effect = lower value", "value": "0.863 (active)"}, {"measurement": "normalized growth", "setting": "S. cerevisiae deletion strains, locus YMR129W, stronger effect = lower value", "value": 0.946}, {"measurement": "normalized growth", "setting": "S. cerevisiae deletion strains, locus YMR205C, strain PFK2, stronger effect = lower value", "value": "0.768 (active)"}, {"measurement": "normalized growth", "setting": "S. cerevisiae deletion strains, locus YMR223W, strain ubp8, stronger effect = lower value", "value": "0.761 (active)"}, {"measurement": "normalized growth", "setting": "S. cerevisiae deletion strains, locus YMR231W, strain pep5, stronger effect = lower value", "value": 0.977}, {"measurement": "normalized growth", "setting": "S. cerevisiae deletion strains, locus YMR307W, strain GAS1, stronger effect = lower value", "value": "0.557 (active)"}, {"measurement": "normalized growth", "setting": "S. cerevisiae deletion strains, locus YNL067W, strain RPL9B, stronger effect = lower value", "value": "0.774 (active)"}, {"measurement": "normalized growth", "setting": "S. cerevisiae deletion strains, locus YNL071W, strain lat1, stronger effect = lower value", "value": "0.369 (active)"}, {"measurement": "normalized growth", "setting": "S. cerevisiae deletion strains, locus YNL183C, strain NPR1, stronger effect = lower value", "value": 0.924}, {"measurement": "normalized growth", "setting": "S. cerevisiae deletion strains, locus YNL209W, strain ssb2, stronger effect = lower value", "value": 0.938}, {"measurement": "normalized growth", "setting": "S. cerevisiae deletion strains, locus YNL233W, strain BNI4, stronger effect = lower value", "value": "0.448 (active)"}, {"measurement": "normalized growth", "setting": "S. cerevisiae deletion strains, locus YNL248C, strain rpa49, stronger effect = lower value", "value": 0.902}, {"measurement": "normalized growth", "setting": "S. cerevisiae deletion strains, locus YNL250W, strain rad50, stronger effect = lower value", "value": "0.885 (active)"}, {"measurement": "normalized growth", "setting": "S. cerevisiae deletion strains, locus YNL271C, strain bni1, stronger effect = lower value", "value": "0.865 (active)"}, {"measurement": "normalized growth", "setting": "S. cerevisiae deletion strains, locus YNL298W, strain CLA4, stronger effect = lower value", "value": "0.895 (active)"}, {"measurement": "normalized growth", "setting": "S. cerevisiae deletion strains, locus YNL307C, strain MCK1, stronger effect = lower value", "value": "0.127 (active)"}, {"measurement": "normalized growth", "setting": "S. cerevisiae deletion strains, locus YNL322C, strain KRE1 (second series), stronger effect = lower value", "value": 0.95}, {"measurement": "normalized growth", "setting": "S. cerevisiae deletion strains, locus YNL322C, strain KRE1, stronger effect = lower value", "value": "0.793 (active)"}, {"measurement": "normalized growth", "setting": "S. cerevisiae deletion strains, locus YNR049C, strain mso1, stronger effect = lower value", "value": 0.955}, {"measurement": "normalized growth", "setting": "S. cerevisiae deletion strains, locus YNR052C, strain pop2, stronger effect = lower value", "value": "0.885 (active)"}, {"measurement": "normalized growth", "setting": "S. cerevisiae deletion strains, locus YOL006C, strain TOP1, stronger effect = lower value", "value": 0.563}, {"measurement": "normalized growth", "setting": "S. cerevisiae deletion strains, locus YOL012C, strain htz1", "value": 0.356}, {"measurement": "normalized growth", "setting": "S. cerevisiae deletion strains, locus YOL147C, strain pex11, stronger effect = lower value", "value": "0.542 (active)"}, {"measurement": "normalized growth", "setting": "S. cerevisiae deletion strains, locus YOR001W, strain rrp6, stronger effect = lower value", "value": "0.848 (active)"}, {"measurement": "normalized growth", "setting": "S. cerevisiae deletion strains, locus YOR061W, strain CKA2, stronger effect = lower value", "value": 0.93}, {"measurement": "normalized growth", "setting": "S. cerevisiae deletion strains, locus YOR069W, strain VPS5, stronger effect = lower value", "value": "0.807 (active)"}, {"measurement": "normalized growth", "setting": "S. cerevisiae deletion strains, locus YOR070C, strain gyp1, stronger effect = lower value", "value": "0.882 (active)"}, {"measurement": "normalized growth", "setting": "S. cerevisiae deletion strains, locus YOR080W, strain dia2, stronger effect = lower value", "value": 0.925}, {"measurement": "normalized growth", "setting": "S. cerevisiae deletion strains, locus YOR083W, strain WHI5, stronger effect = lower value", "value": "0.869 (active)"}, {"measurement": "normalized growth", "setting": "S. cerevisiae deletion strains, locus YOR106W, strain vam3, stronger effect = lower value", "value": "0.847 (active)"}, {"measurement": "normalized growth", "setting": "S. cerevisiae deletion strains, locus YOR136W, strain idh2, stronger effect = lower value", "value": "0.796 (active)"}, {"measurement": "normalized growth", "setting": "S. cerevisiae deletion strains, locus YOR144C, strain elg1, stronger effect = lower value", "value": "0.766 (active)"}, {"measurement": "normalized growth", "setting": "S. cerevisiae deletion strains, locus YOR184W, strain ser1, stronger effect = lower value", "value": "0.472 (active)"}, {"measurement": "normalized growth", "setting": "S. cerevisiae deletion strains, locus YOR231W, strain MKK1, stronger effect = lower value", "value": 0.995}, {"measurement": "normalized growth", "setting": "S. cerevisiae deletion strains, locus YOR265W, strain rbl2, stronger effect = lower value", "value": 0.941}, {"measurement": "normalized growth", "setting": "S. cerevisiae deletion strains, locus YOR270C, strain vph1, stronger effect = lower value", "value": "0.661 (active)"}, {"measurement": "normalized growth", "setting": "S. cerevisiae deletion strains, locus YOR290C, strain snf2, stronger effect = lower value", "value": "0.789 (active)"}, {"measurement": "normalized growth", "setting": "S. cerevisiae deletion strains, locus YOR316C, strain cot1, stronger effect = lower value", "value": "0.882 (active)"}, {"measurement": "normalized growth", "setting": "S. cerevisiae deletion strains, locus YPL051W, strain arl3, stronger effect = lower value", "value": "0.836 (active)"}, {"measurement": "normalized growth", "setting": "S. cerevisiae deletion strains, locus YPL055C, strain LGE1, stronger effect = lower value", "value": "0.576 (active)"}, {"measurement": "normalized growth", "setting": "S. cerevisiae deletion strains, locus YPL078C, strain atp4, stronger effect = lower value", "value": "0.836 (active)"}, {"measurement": "normalized growth", "setting": "S. cerevisiae deletion strains, locus YPL106C, strain sse1, stronger effect = lower value", "value": "0.729 (active)"}, {"measurement": "normalized growth", "setting": "S. cerevisiae deletion strains, locus YPL240C, strain hsp82, stronger effect = lower value", "value": 0.929}, {"measurement": "normalized growth", "setting": "S. cerevisiae deletion strains, locus YPL241C, strain CIN2, stronger effect = lower value", "value": 0.958}, {"measurement": "normalized growth", "setting": "S. cerevisiae deletion strains, locus YPL256C, strain CLN2, stronger effect = lower value", "value": 0.958}, {"measurement": "normalized growth", "setting": "S. cerevisiae deletion strains, locus YPR119W, strain clb2, stronger effect = lower value", "value": "0.859 (active)"}, {"measurement": "normalized growth", "setting": "S. cerevisiae deletion strains, locus YPR141C, strain kar3, stronger effect = lower value", "value": 0.924}, {"measurement": "normalized growth", "setting": "S. cerevisiae deletion strains, locus YPR163C, strain tif3, stronger effect = lower value", "value": "0.351 (active)"}, {"measurement": "normalized growth", "setting": "S. cerevisiae deletion strains, locus YPR167C, strain met16, stronger effect = lower value", "value": "0.811 (active)"}, {"measurement": "normalized growth", "setting": "S. cerevisiae deletion strains, strain wtn01, stronger effect = lower value", "value": "0.711 (active)"}, {"measurement": "normalized growth", "setting": "S. cerevisiae strains, strain wild type, stronger effect = lower value", "value": "0.663 (active)"}]}]}
